Results as given in PubChem BioAssay AID651863 (Broad Institute, 2012).
Entries with a potency or affinity are not part of this list. Unmarked numbers belong to inactive results. Activity calls are given as the source filed them.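 Rule for the calls: active = compounds whose fitted half-maximal cell-killing dose is at most twice the top tested dose; inconclusive = flat curve with 30 to 70 percent signal loss, or poor fit; inactive = the rest.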

Test: HEK293T cell cytotoxicity, dose response, cytotoxicity control, luminescence plate reader, powder samples, set 4 (AID 651863)
Conditions: HEK293T viability, CellTiter-Glo ATP luminescence, 48 h; series mostly up to 26 µM

Compound | outcome | activity change, negative = cytotoxicity
O=C(NCCc1ccccc1)c1ccccc1C(=O)NC[C@@H]1c2ccccc2CCN1C(=O)C1CCCCC1C(=O)O (some centres not stated) | inactive | 
O=C(Cc1ccccc1)NC[C@@H]1c2ccccc2CCN1C(=O)[C@@H]1CCCC[C@@H]1C(=O)O | inactive | 
O=C1c2ccccc2C(=O)N1C[C@@H]1c2ccccc2CCN1C(=O)OCc1ccccc1 | inactive | 
COC(=O)[C@@H]1CCCC[C@@H]1C(=O)N1CCc2ccccc2[C@@H]1CN1C(=O)c2ccccc2C1=O | inactive | 
O=C(O)C1CCCCC1C(=O)Nc1ccccc1CN1C(=O)c2ccccc2C1=O (configuration not stated) | inactive | 
O=C(O)[C@H]1CCCC[C@H]1C(=O)NC(CN1C(=O)c2ccccc2C1=O)c1ccccc1 (some centres not stated) | inactive | 
NC(=O)[C@H]1CCCC[C@H]1C(=O)N1CCc2ccccc2[C@H]1CN1C(=O)c2ccccc2C1=O | inactive | 
COC(=O)[C@H]1CCCC[C@H]1C(=O)N1CCc2ccccc2[C@H]1CN1C(=O)c2ccccc2C1=O | inactive | 
CCOC(=O)C(C(=O)OCC)c1nc(NS(=O)(=O)c2c(C)cc(C)cc2C)c2ccccc2n1 | inactive | 
O=C(O)[C@H]1CCCC[C@H]1C(=O)N1CCC2=C(CCCC2)C1CN1C(=O)c2ccccc2C1=O (some centres not stated) | inactive | 
Cc1ccc(S(=O)(=O)NNc2nc(C(C(=O)OC(C)C)C(=O)C(F)(F)F)nc3ccccc23)cc1 (configuration not stated) | inactive | 
O=C(O)C1CCCCC1C(=O)N1CCc2ccccc2C1CN1C(=O)Cc2ccccc2C1=O (configuration not stated) | inactive | 
O=C1c2ccccc2C(=O)N1C[C@H]1NCCc2ccccc21 | inactive | 
O=C(O)CC(=O)N1CCc2ccccc2C1CN1C(=O)c2ccccc2C1=O (configuration not stated) | inactive | 
C[C@H](NC(=O)C1CCCC[C@H]1C(=O)O)c1ccccc1 (mixture of isomers) | inactive | 
Cc1cc(C)c(S(=O)(=O)Nc2nc(C(C(=O)OC(C)C)C(=O)C(F)(F)F)nc3ccccc23)c(C)c1 (configuration not stated) | inactive | 

Compound | outcome | activity change, negative = cytotoxicity
O=C(O)c1ccccc1C(=O)N1CCc2ccccc2C1CN1C(=O)c2ccccc2C1=O (configuration not stated) | inactive | 
O=C(NC[C@@H]1c2ccccc2CCN1C(=O)[C@@H]1CCCC[C@@H]1C(=O)O)c1ccccc1CO | inactive | 
O=C(O)CCC(=O)N1CCc2ccccc2C1CN1C(=O)c2ccccc2C1=O (configuration not stated) | inactive | 
C[C@@H](NC(=O)C1CCCC[C@H]1C(=O)O)c1ccccc1 (mixture of isomers) | inactive | 
O=C1c2ccccc2C(=O)N1CC1c2ccccc2CCN1C(=O)Cc1ccccc1 (configuration not stated) |  | 0.765% [at 6 µM]
Cc1cc(C)c(S(=O)(=O)Nc2cc(C(C(=O)OC(C)C)C(=O)C(F)(F)F)c(O)c3ccccc23)c(C)c1 (configuration not stated) | inactive | 
CCOC(=O)Cc1nc(NS(=O)(=O)c2c(C)cc(C)cc2C)c2ccccc2n1 | inactive | 
COC(=O)C1CCCCC1C(=O)N1CCc2ccccc2C1CN1C(=O)c2ccccc2C1=O (configuration not stated) | inactive | 
O=C(O)C1CCCCC1C(=O)N1CCc2ccccc2C1c1ccccc1 (configuration not stated) | inactive | 
O=C(O)[C@H]1CCCC[C@H]1C(=O)N1CCc2ccccc2[C@H]1CNS(=O)(=O)c1ccccc1 | inactive | 
O=C(O)C1CCCCC1C(=O)N1CCc2ccccc2C1CN1C(=O)c2ccccc2S1(=O)=O (configuration not stated) | inactive | 
O=C1c2ccccc2C(=O)N1CC1=NCCc2ccccc21 | inactive | 
O=C(O)c1ccccc1C(=O)NC[C@@H]1c2ccccc2CCN1C(=O)[C@@H]1CCCC[C@@H]1C(=O)O | inactive | 
Cc1ccc(S(=O)(=O)NNc2nc(N3CC(O)CC3C(=O)O)nc3ccccc23)cc1 (configuration not stated) | inactive | 
O=C(O)[C@H]1CCCC[C@H]1C(=O)N1CCc2ccccc2[C@H]1CNS(=O)(=O)c1ccc([N+](=O)[O-])cc1 | inactive | 
COC(=O)CNc1nc(NS(=O)(=O)c2c(C)cc(C)cc2C)c2ccccc2n1 | inactive | 
